Results filed as inconclusive are left out. Where a call stands in place of a potency, no number is given. Activity calls are given as the source filed them. Unless noted, calls follow the shape of the dose curve; as a rule, active = well fitted inhibition curve with a large enough effect; inconclusive = small, poorly fitted or top-dose-only effect; inactive = flat fitted curve, though single readings scatter.
Key:
[1] = S16 Schwann cell PMP22 intronic element beta-lactamase assay (AID 624044; calls by dose curve; also: nearly all actives have a fitted effect of over 15% in size); conditions: S16 rat Schwann cells, PMP22 element beta-lactamase FRET, 24 h; series mostly up to 17.1 µM
Procedure, shortened: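 Rat S16 Schwann cells with beta-Lac driven by a PMP22 intronic element, compound-treated 24 h at 37 °C. LiveBLAzer FRET B/G read: 460 nm normalized to potassium clavulanate vs DMSO; 535 nm FRET as viability; concentration-effect curves classified.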

ATS189 = experiment: qHTS profiling for inhibitors of Plasmodium falciparum proliferation (AID 504749); also: nearly all actives have a fitted effect of over 60% in size; also: potency is read from the fitted curve at half-maximal effect; conditions: P. falciparum in erythrocytes, SYBR Green DNA, 72 h; series mostly up to 12.8 µM
Procedure, shortened: (§1)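 Readout was DNA-dye fluorescence from lysed cultures, ex 485/em 535 nm. Parasitized red cells had grown 72 h with compound; data scaled between 0.29 uM artemisinin and DMSO wells and corrected using vehicle-only plates.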

ATS95 = experiment: as above; conditions: P. falciparum in erythrocytes, SYBR Green DNA, 72 h; series mostly up to 12.8 µM
Procedure, shortened: as §1

CP201 = experiment: as above; conditions: P. falciparum in erythrocytes, SYBR Green DNA, 72 h; series mostly up to 12.8 µM
Procedure, shortened: as §1

CP247 = experiment: as above; conditions: P. falciparum in erythrocytes, SYBR Green DNA, 72 h; series mostly up to 12.8 µM
Procedure, shortened: as §1

CP260 = experiment: as above; conditions: P. falciparum in erythrocytes, SYBR Green DNA, 72 h; series mostly up to 12.8 µM
Procedure, shortened: as §1

CP262 = experiment: as above; conditions: P. falciparum in erythrocytes, SYBR Green DNA, 72 h; series mostly up to 12.8 µM
Procedure, shortened: as §1

CP268 = experiment: as above; conditions: P. falciparum in erythrocytes, SYBR Green DNA, 72 h; series mostly up to 12.8 µM
Procedure, shortened: as §1

CP269 = experiment: as above; conditions: P. falciparum in erythrocytes, SYBR Green DNA, 72 h; series mostly up to 12.8 µM
Procedure, shortened: as §1

CP286 = experiment: as above; conditions: P. falciparum in erythrocytes, SYBR Green DNA, 72 h; series mostly up to 12.8 µM
Procedure, shortened: as §1

CP297 = experiment: as above; conditions: P. falciparum in erythrocytes, SYBR Green DNA, 72 h; series mostly up to 12.8 µM
Procedure, shortened: as §1

CP305 = experiment: as above; conditions: P. falciparum in erythrocytes, SYBR Green DNA, 72 h; series mostly up to 12.8 µM
Procedure, shortened: as §1

CP315 = experiment: as above; conditions: P. falciparum in erythrocytes, SYBR Green DNA, 72 h; series mostly up to 12.8 µM
Procedure, shortened: as §1

DIV17 = experiment: as above; conditions: P. falciparum in erythrocytes, SYBR Green DNA, 72 h; series mostly up to 12.8 µM
Procedure, shortened: as §1

Dd2 = experiment: as above; conditions: P. falciparum in erythrocytes, SYBR Green DNA, 72 h; series mostly up to 12.8 µM
Procedure, shortened: as §1

GB4 = experiment: as above; conditions: P. falciparum in erythrocytes, SYBR Green DNA, 72 h; series mostly up to 12.8 µM
Procedure, shortened: as §1

PAD = experiment: as above; conditions: P. falciparum in erythrocytes, SYBR Green DNA, 72 h; series mostly up to 12.8 µM
Procedure, shortened: as §1

TAB109 = experiment: as above; conditions: P. falciparum in erythrocytes, SYBR Green DNA, 72 h; series mostly up to 12.8 µM
Procedure, shortened: as §1

TAB113 = experiment: as above; conditions: P. falciparum in erythrocytes, SYBR Green DNA, 72 h; series mostly up to 12.8 µM
Procedure, shortened: as §1

TAB165 = experiment: as above; conditions: P. falciparum in erythrocytes, SYBR Green DNA, 72 h; series mostly up to 12.8 µM
Procedure, shortened: as §1

Structure (SMILES) | Potency [1] | Potency (ATS189) | Potency (ATS95) | Potency (CP201) | Potency (CP247) | Potency (CP260) | Potency (CP262) | Potency (CP268) | Potency (CP269) | Potency (CP286) | Potency (CP297) | Potency (CP305) | Potency (CP315) | Potency (DIV17) | Potency (Dd2) | Potency (GB4) | Potency (PAD) | Potency (TAB109) | Potency (TAB113) | Potency (TAB165)
CC1=C(C(=O)O)N2C(=O)[C@@H](NC(=O)[C@@H](N)c3ccc(O)cc3)[C@@H]2SC1 | inactive | inactive | inactive | inactive | inactive | inactive | inactive | inactive | inactive | inactive | inactive | inactive | inactive | inactive | inactive | inactive | inactive | inactive | inactive | inactive
O[C@@](CCN1CCCC1)(c1ccccc1)C1CCCCC1 | inactive | inactive |  |  |  | inactive | inactive | inactive | inactive | inactive | inactive |  | inactive | 3.22 µM (active) |  | inactive |  |  | inactive | 
NC[C@@H]1O[C@H](O[C@H]2[C@H](O)[C@H](O[C@@H]3O[C@H](CO)[C@@H](O)[C@H](N)[C@@H]3O)[C@@H](N)C[C@H]2N)[C@@H](O)[C@H](O)[C@@H]1O |  | inactive | inactive | inactive | inactive | inactive | inactive | inactive | inactive | inactive | inactive | inactive | inactive | inactive | inactive | inactive | inactive | inactive | inactive | inactive
CN[C@H]1[C@@H](O)[C@@H](NC)[C@@H]2O[C@@]3(O)C(=O)C[C@@H](C)O[C@H]3O[C@H]2[C@H]1O | inactive | inactive | inactive | inactive | inactive | inactive | inactive | inactive | inactive | inactive | inactive | inactive | inactive | inactive | inactive | inactive | inactive | inactive | inactive | inactive
CC(=O)OCC(=O)[C@@]12OC(C)(C)O[C@@H]1C[C@H]1[C@H]3C[C@H](F)C4=CC(=O)C=C[C@@]4(C)[C@]3(F)[C@H](O)C[C@@]12C |  | inactive | inactive | inactive | inactive | inactive | inactive | inactive | inactive | inactive | inactive | inactive | inactive | inactive | inactive | inactive | inactive | inactive | inactive | inactive
NC[C@@H]1O[C@H](O[C@@H]2[C@H](O[C@@H]3O[C@H](CO)[C@@H](O)[C@@H]3O)[C@@H](O)[C@@H](N)C[C@H]2N)[C@@H](N)[C@H](O)[C@@H]1O | inactive | inactive | inactive | inactive | inactive | inactive | inactive | inactive | inactive | inactive | inactive | inactive | inactive | inactive | inactive | inactive | inactive | inactive | inactive | inactive
c1ccc2c(c1)CCC[C@@H]2C1=NCCN1 |  | inactive | inactive | inactive | inactive | inactive | inactive | inactive | inactive | inactive | inactive | inactive | inactive | inactive | inactive | inactive | inactive | inactive | inactive | inactive
CCN[C@@H]1C[C@H](N)[C@H](O[C@H]2OC(CN)=CC[C@H]2N)[C@@H](O)[C@H]1O[C@H]1OC[C@@](C)(O)[C@@H](NC)[C@@H]1O | inactive | inactive | inactive | inactive | inactive | inactive | inactive | inactive | inactive | inactive | inactive | inactive | inactive | inactive | inactive | inactive | inactive | inactive | inactive | inactive
Clc1ccc([C@H](Cn2ccnc2)OCc2csc3c(Cl)cccc23)c(Cl)c1 | inactive |  |  |  |  |  | inactive | inactive |  |  | 6.42 µM (active) |  |  | 7.21 µM (active) | 3.55 µM (active) | 5.1 µM (active) | 3.55 µM (active) |  |  | 2.24 µM (active)
CCOC(=O)Oc1c(OC)cc(C(=O)O[C@H]2C[C@H]3CN4CCc5c([nH]c6cc(OC)ccc56)[C@@H]4C[C@H]3[C@@H](C(=O)OC)[C@@H]2OC)cc1OC | inactive |  |  |  |  | 2.51 µM (active) |  |  |  | 2.51 µM (active) | 7.21 µM (active) |  |  | 5.73 µM (active) |  | 6.42 µM (active) | 3.55 µM (active) | 3.55 µM (active) | 3.98 µM (active) | 3.55 µM (active)
CN1CCN([C@@H](c2ccccc2)c2ccc(Cl)cc2)CC1 | inactive |  |  |  | inactive | inactive | inactive |  | inactive | inactive | inactive | inactive | inactive |  |  |  |  | inactive |  | 
CN(C)CCn1nnnc1SCC1=C(C(=O)O)N2C(=O)[C@@H](NC(=O)Cc3csc(N)n3)[C@@H]2SC1 | inactive |  | inactive | inactive | inactive |  | inactive | inactive |  | inactive | inactive | inactive | inactive |  | inactive |  |  |  |  | 
CC(C)NC[C@H]1CCc2cc(CO)c([N+](=O)[O-])cc2N1 |  | inactive | inactive | inactive | inactive | inactive |  | inactive | inactive | inactive | inactive | inactive | inactive | inactive | inactive | inactive | inactive | inactive | inactive | inactive
NS(=O)(=O)c1cc2c(cc1Cl)N[C@@H](C(Cl)Cl)NS2(=O)=O | inactive | inactive | inactive | inactive | inactive | inactive | inactive | inactive | inactive | inactive | inactive | inactive | inactive | inactive | inactive | inactive | inactive | inactive | inactive | inactive
CC1(C)O[C@H]2C[C@@H]3[C@H]4CCC5=CC(=O)CC[C@@]5(C)[C@]4(F)[C@@H](O)C[C@@]3(C)[C@@]2(C(=O)CCl)O1 | inactive | 3.55 µM (active) | 1.58 µM (active) |  | 3.98 µM (active) | 3.16 µM (active) |  |  |  |  |  |  |  | 6.42 µM (active) |  | 5.73 µM (active) |  | 1.41 µM (active) |  | 3.16 µM (active)
CCN(CC)[C@@H](C)CN1c2ccccc2Sc2ccccc21 | inactive |  |  |  |  |  | inactive |  | inactive |  | inactive | inactive | inactive |  | 1.26 µM (active) | 5.73 µM (active) | inactive |  |  | 
CO[C@]1(NC(=O)[C@H](C(=O)O)c2ccc(O)cc2)C(=O)N2C(C(=O)O)=C(CSc3nnnn3C)CO[C@H]21 | inactive | inactive | inactive | inactive | inactive | inactive | inactive | inactive | inactive | inactive | inactive | inactive |  | inactive | inactive | inactive | inactive | inactive | inactive | inactive
Cc1ccc(S(=O)(=O)NC(=O)NN2C[C@H]3CCC[C@@H]3C2)cc1 | inactive | inactive | inactive | inactive | inactive | inactive | inactive | inactive | inactive | inactive | inactive | inactive | inactive | inactive | inactive | inactive | inactive | inactive | inactive | inactive
CC=C(/C(=C/C)c1ccc(O)cc1)c1ccc(O)cc1 | inactive | inactive | inactive | inactive | inactive | inactive | inactive | inactive | inactive | inactive | inactive | inactive | inactive | inactive | inactive | inactive | inactive | inactive | inactive | inactive
CCCC[C@H](CC)CN1CN(C[C@@H](CC)CCCC)CC(C)(N)C1 | inactive | inactive | inactive | inactive | inactive | 3.55 µM (active) | inactive | inactive | inactive |  | inactive | inactive | inactive | inactive | inactive | inactive | inactive | inactive | inactive | inactive
C[N+]12CCC(CC1)[C@@H](OC(=O)C(O)(c1ccccc1)c1ccccc1)C2 |  | inactive | inactive |  | inactive | inactive | inactive | inactive | inactive | inactive | inactive |  |  |  | inactive |  | inactive | inactive | inactive | inactive
NS(=O)(=O)c1cc2c(cc1C(F)(F)F)N[C@H](Cc1ccccc1)NS2(=O)=O |  | inactive | inactive | inactive | inactive | inactive | inactive | inactive | inactive | inactive | inactive | inactive | inactive | inactive | inactive | inactive | inactive | inactive | inactive | inactive
CCC(=O)[C@@]1(C)[C@H](C)C[C@@H]2[C@@H]3CCC4=CC(=O)C=C[C@@]4(C)[C@H]3[C@H](O)C[C@]21C | inactive | inactive | inactive | inactive | inactive |  | inactive | inactive | inactive |  | inactive | inactive | inactive | inactive | inactive | inactive | inactive | inactive | inactive | inactive
